# Data published in PMC7862700, “An all-to-all approach to the identification of sequence-specific readers for epigenetic DNA modifications on cytosine”.
# Key:
# Test in all cases: DAPPL (digital affinity profiling via proximity ligation, sequencing); 10 mM Tris-HCl pH 7.5, 50 mM NaCl, 1 mM DTT, 4% glycerol, room temperature, 30 min; GST-TFs on glutathione beads, 16-mer random dsDNA library, 0.1% formaldehyde crosslink after washing; high values mean tight binding
# FEV = target: T1, FEV (Homo sapiens, UniProt Q99581 1-238); settings: protein: recombinant; tags: N-terminal GST; dsDNA, one strand shown
# T1 sequence: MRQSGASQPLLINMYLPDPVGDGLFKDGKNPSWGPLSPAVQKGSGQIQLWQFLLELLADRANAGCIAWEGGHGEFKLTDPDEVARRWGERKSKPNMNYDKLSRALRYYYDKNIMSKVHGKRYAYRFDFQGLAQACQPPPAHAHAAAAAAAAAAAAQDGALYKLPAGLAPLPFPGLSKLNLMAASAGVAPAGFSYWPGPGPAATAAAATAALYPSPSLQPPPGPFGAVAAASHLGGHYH
# In short: (§1)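 Pools of DNA-barcoded human transcription factors, expressed in yeast as GST fusions on glutathione beads and combined with a tag-only sample, were incubated with 200 nmole of a 16-mer random double-stranded DNA library. Incubation took 30 min at room temperature in Tris/NaCl/DTT/glycerol buffer and was followed by washing, 0.1% formaldehyde crosslinking, proximity ligation (BsaI/T4 ligase, 1 h, 37 °C), PCR amplification and sequencing on an Illumina NextSeq500. Binding signal is the ratio of a hexamer's read frequency for a factor to its frequency for the tag-only sample.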
# ETV5 = ETV5 (Homo sapiens, UniProt P41161 1-510); settings: protein: recombinant; tags: N-terminal GST; dsDNA, one strand shown
# In short: as §1
# HSF1 = HSF1 (Homo sapiens, UniProt Q00613 1-529); settings: protein: recombinant; tags: N-terminal GST; chain copies: 3; dsDNA, one strand shown
# In short: as §1
# SPIC = target: T2, SPIC (Homo sapiens, UniProt Q8N5J4 1-248); settings: protein: recombinant; tags: N-terminal GST; dsDNA, one strand shown
# T2 sequence: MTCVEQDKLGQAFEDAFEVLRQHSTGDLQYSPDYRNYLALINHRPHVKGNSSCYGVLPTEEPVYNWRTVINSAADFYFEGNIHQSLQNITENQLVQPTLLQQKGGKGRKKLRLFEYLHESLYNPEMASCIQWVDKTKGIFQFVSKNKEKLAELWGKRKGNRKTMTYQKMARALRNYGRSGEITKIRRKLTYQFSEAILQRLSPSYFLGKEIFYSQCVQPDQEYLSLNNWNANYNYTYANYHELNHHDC
# In short: as §1
# ELF4 = ELF4 (Homo sapiens, UniProt Q99607 1-663); settings: protein: recombinant; tags: N-terminal GST; dsDNA, one strand shown
# In short: as §1
# ELK4 = target: T3, ELK4 (Homo sapiens, UniProt P28324-2 1-405); settings: protein: recombinant; tags: N-terminal GST; dsDNA, one strand shown
# T3 sequence: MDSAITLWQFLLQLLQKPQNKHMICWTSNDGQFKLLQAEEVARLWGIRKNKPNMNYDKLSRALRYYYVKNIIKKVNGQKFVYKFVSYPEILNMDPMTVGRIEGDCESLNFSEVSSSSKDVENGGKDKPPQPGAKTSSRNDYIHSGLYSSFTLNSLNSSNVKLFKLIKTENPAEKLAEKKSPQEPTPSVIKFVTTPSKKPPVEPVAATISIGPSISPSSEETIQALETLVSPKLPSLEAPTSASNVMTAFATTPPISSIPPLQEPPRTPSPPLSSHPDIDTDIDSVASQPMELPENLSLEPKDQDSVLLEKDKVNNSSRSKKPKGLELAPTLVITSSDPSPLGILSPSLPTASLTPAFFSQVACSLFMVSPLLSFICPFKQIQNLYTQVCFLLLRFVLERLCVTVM
# In short: as §1
# ETV2 = target: T4, ETV2 (Homo sapiens, UniProt O00321 1-342); settings: protein: recombinant; tags: N-terminal GST; dsDNA, one strand shown
# T4 sequence: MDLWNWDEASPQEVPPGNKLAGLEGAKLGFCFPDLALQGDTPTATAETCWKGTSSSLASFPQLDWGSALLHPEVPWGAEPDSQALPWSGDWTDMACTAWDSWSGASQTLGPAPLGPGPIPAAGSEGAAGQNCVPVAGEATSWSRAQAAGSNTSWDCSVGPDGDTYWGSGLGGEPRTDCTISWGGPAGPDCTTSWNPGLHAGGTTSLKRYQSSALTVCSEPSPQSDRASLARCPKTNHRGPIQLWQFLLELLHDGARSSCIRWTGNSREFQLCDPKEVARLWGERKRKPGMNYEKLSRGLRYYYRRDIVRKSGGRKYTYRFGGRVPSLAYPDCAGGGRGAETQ
# In short: as §1
# ELF3 = target: T5, ELF3 (Homo sapiens, UniProt P78545 1-371); settings: protein: recombinant; tags: N-terminal GST; dsDNA, one strand shown
# T5 sequence: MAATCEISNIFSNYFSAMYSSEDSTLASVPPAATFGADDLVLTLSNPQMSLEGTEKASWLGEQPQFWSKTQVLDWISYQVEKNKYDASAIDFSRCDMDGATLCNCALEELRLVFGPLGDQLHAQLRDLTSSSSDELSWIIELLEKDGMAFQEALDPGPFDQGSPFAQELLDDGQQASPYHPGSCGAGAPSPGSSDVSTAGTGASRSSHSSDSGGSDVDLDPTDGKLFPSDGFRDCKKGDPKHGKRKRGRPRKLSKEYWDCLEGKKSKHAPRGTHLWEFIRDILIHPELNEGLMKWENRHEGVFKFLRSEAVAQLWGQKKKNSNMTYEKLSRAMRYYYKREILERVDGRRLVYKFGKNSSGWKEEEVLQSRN
# In short: as §1
# CRX = CRX (Homo sapiens, UniProt O43186 1-299); settings: protein: recombinant; tags: N-terminal GST; dsDNA, one strand shown
# In short: as §1
# ETV1 = ETV1 (Homo sapiens, UniProt P50549 1-477); settings: protein: recombinant; tags: N-terminal GST; dsDNA, one strand shown
# In short: as §1
# ERF = target: T6, ERF (Homo sapiens, UniProt P50548 1-548); settings: protein: recombinant; tags: N-terminal GST; dsDNA, one strand shown
# T6 sequence: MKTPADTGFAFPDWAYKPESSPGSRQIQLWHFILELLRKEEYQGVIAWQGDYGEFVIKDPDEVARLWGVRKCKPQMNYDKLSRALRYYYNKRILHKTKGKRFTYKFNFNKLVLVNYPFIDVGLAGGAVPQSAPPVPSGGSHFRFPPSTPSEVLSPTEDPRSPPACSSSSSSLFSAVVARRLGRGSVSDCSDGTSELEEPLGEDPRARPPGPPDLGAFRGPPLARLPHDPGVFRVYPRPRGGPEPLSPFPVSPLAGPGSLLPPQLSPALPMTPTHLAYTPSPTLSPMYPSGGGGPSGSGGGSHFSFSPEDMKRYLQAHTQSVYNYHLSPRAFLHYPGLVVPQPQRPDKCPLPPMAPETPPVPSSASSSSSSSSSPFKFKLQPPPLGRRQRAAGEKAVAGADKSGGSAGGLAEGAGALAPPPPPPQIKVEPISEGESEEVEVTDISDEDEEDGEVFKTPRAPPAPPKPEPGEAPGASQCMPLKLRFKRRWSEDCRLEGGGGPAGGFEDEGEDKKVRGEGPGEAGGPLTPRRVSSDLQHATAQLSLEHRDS
# In short: as §1
# ETV3L = target: T7, ETV3L (Homo sapiens, UniProt Q6ZN32 1-361); settings: protein: recombinant; tags: N-terminal GST; dsDNA, one strand shown
# T7 sequence: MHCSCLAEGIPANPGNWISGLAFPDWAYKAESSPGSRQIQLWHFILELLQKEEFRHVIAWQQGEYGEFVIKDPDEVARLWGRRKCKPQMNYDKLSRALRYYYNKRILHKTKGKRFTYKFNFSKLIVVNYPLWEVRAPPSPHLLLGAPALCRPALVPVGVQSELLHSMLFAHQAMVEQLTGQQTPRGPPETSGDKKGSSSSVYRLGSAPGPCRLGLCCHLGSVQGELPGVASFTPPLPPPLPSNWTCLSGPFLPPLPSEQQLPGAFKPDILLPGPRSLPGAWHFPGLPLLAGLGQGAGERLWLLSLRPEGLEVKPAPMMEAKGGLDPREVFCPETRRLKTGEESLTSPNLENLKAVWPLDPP
# In short: as §1
# ETS2 = target: T8, ETS2 (Homo sapiens, UniProt P15036 1-469); settings: protein: recombinant; tags: N-terminal GST; dsDNA, one strand shown
# T8 sequence: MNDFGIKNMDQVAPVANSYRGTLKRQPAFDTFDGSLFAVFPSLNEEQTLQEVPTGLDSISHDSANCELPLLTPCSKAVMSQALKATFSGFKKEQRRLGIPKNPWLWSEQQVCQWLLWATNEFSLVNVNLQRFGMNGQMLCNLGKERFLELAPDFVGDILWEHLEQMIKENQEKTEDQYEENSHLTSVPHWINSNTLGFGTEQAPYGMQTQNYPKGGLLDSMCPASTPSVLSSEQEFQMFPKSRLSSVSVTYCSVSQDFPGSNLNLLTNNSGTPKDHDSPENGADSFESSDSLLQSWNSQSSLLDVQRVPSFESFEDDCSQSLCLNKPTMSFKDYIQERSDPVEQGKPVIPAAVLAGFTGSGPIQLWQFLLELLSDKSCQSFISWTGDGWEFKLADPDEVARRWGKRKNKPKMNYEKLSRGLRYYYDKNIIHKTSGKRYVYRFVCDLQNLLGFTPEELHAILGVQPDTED
# In short: as §1
# SPDEF = target: T9, SPDEF (Homo sapiens, UniProt O95238 1-335); settings: protein: recombinant; tags: N-terminal GST; dsDNA, one strand shown
# T9 sequence: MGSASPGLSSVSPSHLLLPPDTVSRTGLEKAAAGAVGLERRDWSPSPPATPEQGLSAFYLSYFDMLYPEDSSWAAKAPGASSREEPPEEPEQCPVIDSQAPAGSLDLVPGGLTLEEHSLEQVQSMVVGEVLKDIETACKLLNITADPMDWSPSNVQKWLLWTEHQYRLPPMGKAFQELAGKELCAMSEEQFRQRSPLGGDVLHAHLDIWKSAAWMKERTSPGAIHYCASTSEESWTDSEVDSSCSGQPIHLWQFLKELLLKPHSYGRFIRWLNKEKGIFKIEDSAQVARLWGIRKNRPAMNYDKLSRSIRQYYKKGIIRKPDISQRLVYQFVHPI
# In short: as §1
# ETV7 = target: T10, ETV7 (Homo sapiens, UniProt Q9Y603 1-341); settings: protein: recombinant; tags: N-terminal GST; dsDNA, one strand shown
# T10 sequence: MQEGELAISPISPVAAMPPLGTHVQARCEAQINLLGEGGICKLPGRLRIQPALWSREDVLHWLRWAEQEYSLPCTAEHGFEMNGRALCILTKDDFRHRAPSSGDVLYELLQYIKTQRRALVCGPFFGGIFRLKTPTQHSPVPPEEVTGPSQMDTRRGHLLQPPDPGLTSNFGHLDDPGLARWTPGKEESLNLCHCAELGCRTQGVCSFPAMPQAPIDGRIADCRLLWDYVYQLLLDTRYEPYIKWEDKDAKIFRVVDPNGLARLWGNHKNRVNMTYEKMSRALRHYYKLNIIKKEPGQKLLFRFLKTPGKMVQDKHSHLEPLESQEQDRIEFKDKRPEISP
# In short: as §1
# ELF5 = target: T11, ELF5 (Homo sapiens, UniProt Q9UKW6-2 1-255); settings: protein: recombinant; tags: N-terminal GST; dsDNA, one strand shown
# T11 sequence: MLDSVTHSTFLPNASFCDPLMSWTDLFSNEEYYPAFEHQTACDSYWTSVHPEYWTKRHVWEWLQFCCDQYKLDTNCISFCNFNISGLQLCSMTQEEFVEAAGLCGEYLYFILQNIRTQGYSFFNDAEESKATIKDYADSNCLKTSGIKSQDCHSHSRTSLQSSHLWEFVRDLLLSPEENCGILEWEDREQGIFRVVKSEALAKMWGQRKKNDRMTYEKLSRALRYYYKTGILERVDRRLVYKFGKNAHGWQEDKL
# In short: as §1
# ETV3 = target: T12, ETV3 (Homo sapiens, UniProt P41162-2 1-143); settings: protein: recombinant; tags: N-terminal GST; dsDNA, one strand shown
# T12 sequence: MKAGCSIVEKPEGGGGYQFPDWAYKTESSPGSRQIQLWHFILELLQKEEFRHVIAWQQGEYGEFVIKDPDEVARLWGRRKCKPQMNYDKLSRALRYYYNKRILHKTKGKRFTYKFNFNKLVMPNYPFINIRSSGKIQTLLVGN
# In short: as §1
# ETV6 = ETV6 (Homo sapiens, UniProt P41212 1-452); settings: protein: recombinant; tags: N-terminal GST; dsDNA, one strand shown
# In short: as §1
# Sequence of ELF4 (Q99607 whole entry): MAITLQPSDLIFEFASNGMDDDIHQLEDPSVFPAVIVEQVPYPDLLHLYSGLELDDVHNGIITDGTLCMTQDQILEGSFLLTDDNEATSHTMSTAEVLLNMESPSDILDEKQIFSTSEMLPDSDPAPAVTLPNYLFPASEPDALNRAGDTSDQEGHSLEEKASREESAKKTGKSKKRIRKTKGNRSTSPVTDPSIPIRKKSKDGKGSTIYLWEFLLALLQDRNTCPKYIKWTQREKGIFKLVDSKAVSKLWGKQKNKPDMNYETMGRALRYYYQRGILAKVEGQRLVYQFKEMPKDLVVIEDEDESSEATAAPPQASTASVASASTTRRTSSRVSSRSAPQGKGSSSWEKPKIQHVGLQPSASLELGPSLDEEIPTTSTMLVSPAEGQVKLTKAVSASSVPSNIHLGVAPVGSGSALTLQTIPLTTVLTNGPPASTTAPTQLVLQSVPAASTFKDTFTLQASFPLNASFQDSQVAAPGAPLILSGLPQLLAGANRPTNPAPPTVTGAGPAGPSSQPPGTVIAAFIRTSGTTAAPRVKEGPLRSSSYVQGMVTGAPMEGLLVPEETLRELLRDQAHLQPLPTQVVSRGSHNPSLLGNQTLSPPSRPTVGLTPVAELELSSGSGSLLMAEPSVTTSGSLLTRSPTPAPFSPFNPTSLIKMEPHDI
# Sequence of ETV6 (P41212 whole entry): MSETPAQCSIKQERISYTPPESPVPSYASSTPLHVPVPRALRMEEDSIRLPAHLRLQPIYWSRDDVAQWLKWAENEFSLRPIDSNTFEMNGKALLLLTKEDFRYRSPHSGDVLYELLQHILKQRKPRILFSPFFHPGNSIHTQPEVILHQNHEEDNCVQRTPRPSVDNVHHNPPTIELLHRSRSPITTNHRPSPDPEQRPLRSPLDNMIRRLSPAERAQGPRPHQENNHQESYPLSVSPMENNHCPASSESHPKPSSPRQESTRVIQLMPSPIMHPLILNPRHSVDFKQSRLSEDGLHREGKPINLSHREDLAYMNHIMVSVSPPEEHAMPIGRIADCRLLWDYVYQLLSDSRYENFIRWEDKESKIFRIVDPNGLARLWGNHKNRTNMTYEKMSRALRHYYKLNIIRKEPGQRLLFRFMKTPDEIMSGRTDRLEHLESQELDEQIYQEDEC
# Sequence of CRX (O43186 whole entry): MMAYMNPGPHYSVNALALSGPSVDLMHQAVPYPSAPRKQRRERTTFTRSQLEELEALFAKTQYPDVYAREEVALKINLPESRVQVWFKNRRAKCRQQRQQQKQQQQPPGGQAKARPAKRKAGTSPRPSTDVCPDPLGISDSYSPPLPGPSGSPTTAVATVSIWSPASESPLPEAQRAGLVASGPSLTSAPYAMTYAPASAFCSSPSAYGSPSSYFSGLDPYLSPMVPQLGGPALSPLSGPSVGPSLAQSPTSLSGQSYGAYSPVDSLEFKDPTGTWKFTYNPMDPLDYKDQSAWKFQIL
# Sequence of ETV5 (P41161 whole entry): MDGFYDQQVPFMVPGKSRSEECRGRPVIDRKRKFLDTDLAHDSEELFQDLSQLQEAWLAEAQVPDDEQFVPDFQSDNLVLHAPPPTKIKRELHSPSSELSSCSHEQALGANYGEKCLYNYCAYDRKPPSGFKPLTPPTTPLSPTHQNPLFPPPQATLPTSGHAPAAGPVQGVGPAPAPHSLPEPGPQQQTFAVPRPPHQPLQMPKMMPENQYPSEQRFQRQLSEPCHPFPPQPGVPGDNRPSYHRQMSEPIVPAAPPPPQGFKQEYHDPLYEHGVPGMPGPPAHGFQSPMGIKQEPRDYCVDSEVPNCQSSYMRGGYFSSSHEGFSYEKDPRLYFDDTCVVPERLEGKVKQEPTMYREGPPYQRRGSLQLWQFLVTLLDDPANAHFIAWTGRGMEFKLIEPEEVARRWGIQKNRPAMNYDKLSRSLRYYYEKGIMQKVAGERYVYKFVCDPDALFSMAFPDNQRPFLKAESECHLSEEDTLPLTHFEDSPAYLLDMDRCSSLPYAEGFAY
# Sequence of HSF1 (Q00613 whole entry): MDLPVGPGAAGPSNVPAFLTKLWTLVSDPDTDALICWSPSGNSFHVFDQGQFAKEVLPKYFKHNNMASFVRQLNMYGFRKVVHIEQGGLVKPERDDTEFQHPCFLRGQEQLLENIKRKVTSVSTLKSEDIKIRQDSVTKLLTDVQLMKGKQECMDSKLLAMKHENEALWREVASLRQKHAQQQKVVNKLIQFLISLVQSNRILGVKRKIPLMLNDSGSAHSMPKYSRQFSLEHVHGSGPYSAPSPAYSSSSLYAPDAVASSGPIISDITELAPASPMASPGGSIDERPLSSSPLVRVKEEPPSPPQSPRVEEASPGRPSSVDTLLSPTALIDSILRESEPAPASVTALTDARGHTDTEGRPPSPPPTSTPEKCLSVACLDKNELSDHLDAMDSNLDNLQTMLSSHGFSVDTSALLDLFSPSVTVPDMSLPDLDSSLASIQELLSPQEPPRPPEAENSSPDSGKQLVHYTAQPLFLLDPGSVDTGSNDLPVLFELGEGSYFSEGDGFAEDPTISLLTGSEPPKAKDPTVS
# Sequence of ETV1 (P50549 whole entry): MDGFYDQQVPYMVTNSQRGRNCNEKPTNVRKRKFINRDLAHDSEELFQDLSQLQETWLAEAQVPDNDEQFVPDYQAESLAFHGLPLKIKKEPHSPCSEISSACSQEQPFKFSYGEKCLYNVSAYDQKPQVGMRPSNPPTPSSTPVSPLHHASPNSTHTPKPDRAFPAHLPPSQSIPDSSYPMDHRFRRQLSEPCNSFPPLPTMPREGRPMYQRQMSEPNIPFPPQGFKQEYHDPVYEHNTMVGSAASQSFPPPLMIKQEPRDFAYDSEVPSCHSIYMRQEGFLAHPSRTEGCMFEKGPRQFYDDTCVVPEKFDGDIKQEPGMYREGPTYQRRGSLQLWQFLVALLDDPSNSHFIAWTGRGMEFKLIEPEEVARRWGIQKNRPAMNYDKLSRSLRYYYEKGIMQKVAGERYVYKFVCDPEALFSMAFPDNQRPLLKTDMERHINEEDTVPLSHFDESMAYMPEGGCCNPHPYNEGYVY
sequence,measurement,setting,value
CCCTCT,binding signal,FEV,"1.35 fold enrichment (6-mer frequency, TF over GST control)"
same,binding signal,ETV5,"1.33 fold enrichment (6-mer frequency, TF over GST control)"
same,binding signal,HSF1,"1.29 fold enrichment (6-mer frequency, TF over GST control)"
same,binding signal,SPIC,"1.14 fold enrichment (6-mer frequency, TF over GST control)"
same,binding signal,ELF4,"1.46 fold enrichment (6-mer frequency, TF over GST control)"
same,binding signal,ELK4,"1.6 fold enrichment (6-mer frequency, TF over GST control)"
same,binding signal,ETV2,"1.32 fold enrichment (6-mer frequency, TF over GST control)"
same,binding signal,ELF3,"1.34 fold enrichment (6-mer frequency, TF over GST control)"
same,binding signal,CRX,"1.36 fold enrichment (6-mer frequency, TF over GST control)"
same,binding signal,ETV1,"1.25 fold enrichment (6-mer frequency, TF over GST control)"
same,binding signal,ERF,"1.41 fold enrichment (6-mer frequency, TF over GST control)"
same,binding signal,ETV3L,"1.3 fold enrichment (6-mer frequency, TF over GST control)"
same,binding signal,ETS2,"1.36 fold enrichment (6-mer frequency, TF over GST control)"
same,binding signal,SPDEF,"1.17 fold enrichment (6-mer frequency, TF over GST control)"
same,binding signal,ETV7,"1.27 fold enrichment (6-mer frequency, TF over GST control)"
same,binding signal,ELF5,"1.29 fold enrichment (6-mer frequency, TF over GST control)"
same,binding signal,ETV3,"1.4 fold enrichment (6-mer frequency, TF over GST control)"
same,binding signal,ETV6,"1.31 fold enrichment (6-mer frequency, TF over GST control)"
